Hits are enriched below; roughly 2% of the tested compounds scored in any of these assays.
M4 antag – antagonists of human muscarinic M4 receptor (CHRM4); AID 624125; hit rate 0.73% among 360,000; P08173; CHO-hM4 cells, ACh EC80, Fluo-8 calcium fluorescence; inhibition, % at 3 µM;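 active means inhibition above its plate's cutoff, the mean inhibition of sample wells plus 3 SD, cut at about 27% in these data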
Target sequence (P08173 whole entry, looked up): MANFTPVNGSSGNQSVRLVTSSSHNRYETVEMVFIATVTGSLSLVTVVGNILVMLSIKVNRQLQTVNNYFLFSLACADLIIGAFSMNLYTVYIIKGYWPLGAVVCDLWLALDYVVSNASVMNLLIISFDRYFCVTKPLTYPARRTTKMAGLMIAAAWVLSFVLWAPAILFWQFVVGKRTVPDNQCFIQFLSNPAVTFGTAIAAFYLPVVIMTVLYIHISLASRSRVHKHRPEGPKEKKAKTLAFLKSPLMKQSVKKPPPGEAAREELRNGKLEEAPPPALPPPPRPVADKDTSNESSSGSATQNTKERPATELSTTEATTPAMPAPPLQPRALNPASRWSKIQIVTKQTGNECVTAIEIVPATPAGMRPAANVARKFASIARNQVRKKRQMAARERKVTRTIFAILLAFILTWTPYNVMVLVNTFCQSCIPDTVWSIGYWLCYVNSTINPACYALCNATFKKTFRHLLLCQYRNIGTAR
CHO-K1 Ca ag – nonselective activator or artifact in parental CHO-K1 cells. Fluo-8 calcium fluorescence; scaled to maximal ATP response, vehicle zero. activation, % at 3 µM. hit rate 0.48% among 360,000. AID 602248; in the data active means activation above about 15%;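 further: untransfected CHO-K1 host cells lacking M1 receptor as counterscreen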
M4 PAM – positive allosteric modulators of human muscarinic M4 receptor; P08173; CHO-K1 hM4/Gqi5, Fluo-8 calcium fluorescence, ACh EC20; 0% = ACh EC20, 100% = maximal ACh; activation, % at 3 µM; hit rate 0.4% among 360,000; AID 624126;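 active means activation above its plate's cutoff, the mean activation of sample wells plus 3 SD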
CHO-K1 Ca PAM – nonselective activator or artifact in parental CHO-K1 calcium assay; activation, % at 3 µM; AID 602247; hit rate 0.02% among 360,000; ATP EC20, Fluo-8 calcium fluorescence; 0% at ATP EC20, 100% at ATP max;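 active means activation above the run cutoff, the mean activation of all test compounds plus 3 SD, cut at about 40% in these data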;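 further: peak over basal fluorescence ratio in a 140 s read after ATP addition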
CHO-K1 Ca antag – nonselective inhibitor or artifact in parental CHO-K1 cells; ATP-induced calcium, Fluo-8 fluorescence; inhibition, % at 3 µM; hit rate 0.6% among 360,000; AID 602250;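 active means inhibition above a per-plate cutoff, the plate's mean sample inhibition plus 3 SD, cut at about 24% in these data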
CHRM4 agonist – CHRM4 agonism in calcium assay. CHO-K1 hM4/Gqi5, Fluo-8 calcium fluorescence; vehicle 0%, full acetylcholine response 100%. activation, % at 3 µM. hit rate 0.14% among 360,000. AID 624127;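 active means activation above the run mean over all test wells plus 3 SD, cut at about 32% in these data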;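 further: peak over basal fluorescence ratio per well then scaled between controls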
Each line names hits and unclear results; the compound was inactive in the other large screens.

COc1ccc([C@@H]2CC(=O)[C@@H]3CN(S(=O)(=O)c4ccc(Cl)cc4)[C@H](c4ccc(C)cc4)C[C@@H]3N2S(=O)(=O)c2ccccc2)cc1	none
CN(Cc1ccccc1)C(=O)c1cccc(NC(=O)Cc2ccc(NC(=O)C3CCCN(C(=O)C4CC4)C3)cc2)c1 (centres undefined)	none
CC(=O)c1cccc(CN(C)CC2CCCN(CCc3ccccc3C)C2)c1 (centres undefined)	M4 antag 88
CCOc1ccccc1NC(=O)C(Sc1nnnn1C)c1ccccc1 (centres undefined)	none
CCCCCCCCCCOC(=O)Cn1c(COc2cccc(C)c2)[n+](C)c2ccccc21	M4 antag 38
Cc1noc(/C=C/c2ccco2)c1S(=O)(=O)N1CCC(C(=O)NC(C)c2ccccc2)CC1 (centres undefined)	none
CC1(C)CC(=O)C2=C(C1)NCN(Cc1ccccc1)C2	M4 PAM 34
CCOC(=O)[C@H]1[C@H]2COc3cc(OC)ccc3[C@@H]2N2C(=O)CN(CC3CCCO3)C(=O)[C@@]12C (some centres undefined)	none
O=C(NC(=S)Nc1ccccc1F)C1CCCCC1	none
CN(Cc1nccs1)C(=O)c1ccc(OC2CCN(CCc3ccccc3)CC2)cc1	none
CCOCCn1c(=O)c2c(nc3n2CCN3c2ccc(CC)cc2)n(C)c1=O	none
Cc1cccc(NC(=O)CN2CCN(C(=O)c3ccc(OCc4cn5ccccc5n4)cc3)CC2)c1C	none
O=C1Nc2ccccc2C1=Nc1ccc2[nH]c3ccccc3c2c1	none
NS(=O)(=O)c1ccc(NC(=S)N2CCN(Cc3ccc(Cl)c(Cl)c3)CC2)cc1	CHO-K1 Ca ag 19.0
CCn1c(C)c(C)c2cc(C(=O)NCCc3ccco3)ccc21	M4 PAM 18.2
CC1(C)Oc2ccc3ccc(=O)oc3c2/C(=C/Nc2cccc(O)c2)C1=O	CHO-K1 Ca antag 29
CC(=O)c1sc2nc(C)cc(C)c2c1N	none
CC(=O)NNC(=O)C(O)(c1ccccc1)c1ccccc1	none
N#C/C(=C\c1ccc(N2CCOCC2)o1)C(=O)NC1CCCCC1	CHO-K1 Ca ag 16
CC(C)N(CC#CC(O)(c1ccccc1)c1ccccc1)CCO	M4 antag 42.3
CC/C(=N\NC(=O)Nc1ccccc1)c1ccccc1	CHO-K1 Ca antag 34
COCc1c(C(=O)OCC(=O)NCc2ccco2)oc2ccccc12	CHO-K1 Ca antag 24
O=C(COC(=O)/C=C/c1ccccc1)NCCc1ccc(F)cc1	none
CCCCc1nc2cc(C(=O)NCc3nccn3CC)ccc2o1	M4 antag 32
CC1Sc2ccc(S(=O)(=O)CCC(=O)NC3CCCC(C)C3C)cc2NC1=O (centres undefined)	none
CCn1ccnc1CN(C)C(=O)c1ccc(OC2CCN(CCc3ccccc3)CC2)cc1	M4 antag 43.1
CCOC(=O)Cn1c(COc2ccccc2OC)[n+](C)c2ccccc21	none
CN(C)CCCN(C(=O)c1ccc(Cl)s1)c1nc2cc3c(cc2s1)OCO3	none
CCc1ccccc1NC(=O)CSc1n[nH]c(C)c1[N+](=O)[O-]	none
Cc1c(NC(=O)COC(=O)CCc2c[nH]c3ccccc23)c(=O)n(-c2ccccc2)n1C	none
Cc1ccc(C(=O)Nc2ccccc2N2CCN(C(=O)C(C)C)CC2)cc1C	CHO-K1 Ca antag 29
CN(C)CCCN(C(=O)c1cc(Cl)sc1Cl)c1nc2cc3c(cc2s1)OCO3	M4 antag 62
O=C(Cc1cccs1)N1CCN(S(=O)(=O)c2ccc(F)c(F)c2)CC1	none
O=C(NC1CCCCC1)C(c1ccnc2ccccc12)n1c(=O)c(-c2ccccc2)nc2ccccc21 (centres undefined)	none (no result: CHO-K1 Ca ag, CHO-K1 Ca PAM, CHO-K1 Ca antag)
CCOC(=O)CSc1nc(NCc2ccco2)c2ccccc2n1	none
NCCCCCc1cn(CC(=O)NCCCCCCCCCCC(=O)N2CCNCC2)nn1	M4 PAM 23
O=C(NCc1ccc2c(c1)OCO2)c1nc(S(=O)(=O)Cc2ccccc2F)ncc1Cl	M4 antag 38.1
O=C(NCCNC(=O)c1ccc(Cl)cc1Cl)c1ccco1	M4 PAM 16
CCn1nc(C(=O)O)c(=O)c2cc3c(cc21)OCO3	M4 antag 34
O=C(COC(=O)c1ccccc1O)NCCc1c[nH]c2ccccc12	none
CCOC(=O)C(C(C)C)C(N)Cc1ccc(F)cc1 (centres undefined)	none
Cc1ccc(C(=O)OCC(=O)NCc2cccc(Cl)c2)cc1S(=O)(=O)N1CCCCC1	none
CC1=C(C(=O)N2CCOCC2)CC(CC(=O)NCCCCc2ccccc2)C(=O)N1CCCN1CCCC1=O (centres undefined)	none
CC(=O)Nc1ccc(OCC(=O)c2cc(C)ccc2C)cc1	M4 PAM 19.1
CC1CCCN(C(=O)CSc2nnc3ccccn23)C1 (centres undefined)	none
CC(=O)NCCC(=O)Nc1nc(-c2c[nH]c3ccccc23)cs1	M4 PAM 16
CCCCNc1c(-c2cccc(-c3ccc(OC)cc3)c2)nc2ccc(C)cn12	M4 antag 51.7
COc1cc(NC(=O)Cc2nn(C)c(=O)c3ccccc23)cc(OC)c1	none
S=c1[nH]nc(COc2ccccc2)n1Cc1ccccc1	none
O=C(c1ccc([N+](=O)[O-])cc1)N1CCN=C1SCc1ccccc1	none
C/C(=N\Nc1ccc(C(F)(F)F)cn1)c1ccncc1	M4 PAM 21
Cc1cc(/C=C(\C#N)C(=O)NC2CCCCCC2)c(C)n1C	M4 PAM 23
O=C(Nc1ccc(NC(=O)c2ccc(Cl)c(S(=O)(=O)N3CCOCC3)c2)cc1)c1ccccc1	none
Fc1ccc2[nH]c3c(N4CCc5ccccc5C4)ncnc3c2c1	CHO-K1 Ca antag 28
CC(C)(C)NS(=O)(=O)c1ccc2nc(NC(=O)c3ccc(N4C(=O)CCC4=O)cc3)sc2c1	CHO-K1 Ca ag 15
Cc1ccc(S(=O)(=O)NCc2ccccc2)cc1C(=O)NCCc1ccc(S(N)(=O)=O)cc1	none
CC(=O)Nc1cccc(NC(=O)c2cc(-c3cccnc3)nc3ccc(Br)cc23)c1	M4 antag 31
Cc1oc(-c2ccc(Cl)cc2)nc1CS(=O)CC(=O)NCc1ccccc1 (centres undefined)	M4 PAM 21
Nc1[nH]n2c(=O)c3c(nc2c1N=Nc1ccccc1)CCCC3	M4 PAM 30
CC(=O)Nc1ccc(S(=O)(=O)N2CCN=C2SCc2ccc([N+](=O)[O-])cc2)cc1	CHO-K1 Ca ag 17
O=C(CN(c1ccc(F)cc1)S(=O)(=O)c1ccccc1)NC1CC2CCC1C2 (centres undefined)	none
O=C(COc1cccnc1[N+](=O)[O-])Nc1ncc(Cl)cc1Cl	M4 PAM 24.5
C=C1C(C(=O)Nc2cccc(OC)c2)C1C(=O)Nc1cccc(OC)c1 (centres undefined)	none
CCc1c(C)nc2c(-c3ccccc3)c(C)[nH]n2c1=O	none
O=C(Nc1ccccc1N1CCOCC1)c1ccccc1NS(=O)(=O)c1ccc(F)c(F)c1	CHO-K1 Ca antag 24

Source: PubChem BioAssay (The Scripps Research Institute Molecular Screening Center)
